Results filed as inconclusive are left out. Where a call stands in place of a potency, no number is given. A number with no mark means an inactive call. Active and inactive are the calls of the source. Calls follow the shape of the dose curve; as a rule, active = well fitted activation curve with a large enough effect in the repeat runs; inconclusive = weak or mixed curves; inactive = flat fitted curve, though single readings scatter.
Assay: A CellTox Green Cytotoxicity Assay to monitor cytotoxicity in HepG2 cells - 24 hour (AID 1224878); also: nearly all actives have a fitted effect of over 45% in size
Conditions: CellTox Green fluorescence; series mostly up to 76.8 µM
Method in brief: (§1)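 HepG2 cells, 600/well, preincubated 5 h with CellTox Green dye, then exposed to Tox21 compounds in DMSO at 37 C for up to 40 h. Dead-cell DNA fluorescence read at the indicated time point.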
Potency is read from the fitted curve at half-maximal effect.

Compound | Potency | cytotoxicity
Cc1cccc(C)c1NC(=O)CN1CCCCCC1 | inactive | 
OCCN(CCO)CCN(CCO)CCO | inactive | 
CCOC(=O)NCCC[Si](OCC)(OCC)OCC | inactive | 
O=C(CCCl)NCc1ccccc1 | inactive | 
O=c1[nH]cnc2c1ncn2[C@@H]1O[C@H](CO)[C@@H](O)[C@H]1O | inactive | 
C=CC1CO1 (stereo unspecified) | inactive | 
C[C@]12C(=O)OC(=O)[C@H]1[C@H]1C=C[C@@H]2C1 | inactive | 
NNS(=O)(=O)c1ccc(Oc2ccc(S(=O)(=O)NN)cc2)cc1 | inactive | 
CN1CCN(C2=Nc3cc(F)ccc3Cc3ccccc32)CC1 | inactive | 
Cc1cn([C@@H]2O[C@H](CO)[C@@H](O)[C@@H]2F)c(=O)[nH]c1=O | inactive | 
CCCc1c2oc(C(=O)O)cc(=O)c2cc2c(=O)cc(C(=O)O)n(CC)c12 | inactive | 
Cc1ncc(CO)c(CN)c1O | inactive | 
NC1=NCC2c3ccccc3Cc3ccccc3N12 (stereo unspecified) | inactive | 
FC(F)(F)C(Cl)(Cl)Cl | inactive | 
CCCOCCC | inactive | 
Cc1cc2c(s1)Nc1ccccc1N=C2N1CCN(C)CC1 | inactive | 
CCC(=O)Nc1ccc(O)cc1 | inactive | 
CCC/C=C/CO | inactive | 
C[C@@H]1CN(c2c(F)c(F)c3c(=O)c(C(=O)O)cn(C4CC4)c3c2F)C[C@H](C)N1 |  | -13.2% [at 15.8 µM]

Compound | Potency | cytotoxicity
CCOC(=O)c1cc(=O)c2c(OCC(COc3cccc4oc(C(=O)OCC)cc(=O)c34)OC(=O)[C@@H](N)CCCCN)cccc2o1 | inactive | 
O=C(O)[C@@H]1CSCN1 | inactive | 
COC(=O)c1ccc2cc(C(=O)OC)ccc2c1 |  | -14.4% [at 15.8 µM]
Cc1ccccc1C(=O)Nc1ccc(C(=O)N2CCCC(O)c3cc(Cl)ccc32)c(C)c1 (stereo unspecified) | inactive | 
CCOC(=O)C(Br)c1ccccc1 (stereo unspecified) | inactive | 
Cc1ccc([N+](=O)[O-])c(N)c1 | inactive | 
C1CCOC1 | inactive | 
O=C1CCC(C2CCCCC2)CC1 | 38.9 µM (active) | 
CCCCCCCCOC(=O)CCCCCCCCC(=O)OCCCCCCCC | inactive | 
CCCCCCn1c(=O)c2c(ncn2C)n(C)c1=O | inactive | 
CN(C)Cc1ccccc1 | inactive | 
Cc1c(N)cccc1N | inactive | 
N#Cc1ccc(C(c2ccc(C#N)cc2)n2cncn2)cc1 | inactive | 
O=CCCc1ccccc1 | inactive | 
CCN(CC)CC1CCCCN1CC(=O)N1c2ccccc2C(=O)Nc2cccnc21 (stereo unspecified) | inactive | 
Cc1ccsc1C(=CCCN1CCC[C@@H](C(=O)O)C1)c1sccc1C | inactive | 
FC(F)(F)c1ccccc1 | inactive | 
O=S(=O)(O)C(F)(F)F | inactive | 

Assay: A CellTox Green Cytotoxicity Assay to monitor cytotoxicity in HepG2 cells - 40 hour (AID 1224879); also: nearly all actives have a fitted effect of over 40% in size
Conditions: CellTox Green fluorescence; series mostly up to 76.8 µM
Method in brief: as §1

Compound | Potency | cytotoxicity increase
Cc1cccc(C)c1NC(=O)CN1CCCCCC1 | inactive | 
OCCN(CCO)CCN(CCO)CCO | inactive | 
CCOC(=O)NCCC[Si](OCC)(OCC)OCC | inactive | 
O=C(CCCl)NCc1ccccc1 | inactive | 
O=c1[nH]cnc2c1ncn2[C@@H]1O[C@H](CO)[C@@H](O)[C@H]1O | inactive | 
C=CC1CO1 (stereo unspecified) | inactive | 
C[C@]12C(=O)OC(=O)[C@H]1[C@H]1C=C[C@@H]2C1 | inactive | 
NNS(=O)(=O)c1ccc(Oc2ccc(S(=O)(=O)NN)cc2)cc1 | inactive | 
CN1CCN(C2=Nc3cc(F)ccc3Cc3ccccc32)CC1 | inactive | 
CCCc1c2oc(C(=O)O)cc(=O)c2cc2c(=O)cc(C(=O)O)n(CC)c12 | inactive | 
Cc1ncc(CO)c(CN)c1O | inactive | 
NC1=NCC2c3ccccc3Cc3ccccc3N12 (stereo unspecified) | inactive | 
FC(F)(F)C(Cl)(Cl)Cl | inactive | 
Cc1cc2c(s1)Nc1ccccc1N=C2N1CCN(C)CC1 | inactive | 
CCC(=O)Nc1ccc(O)cc1 | inactive | 
CCC/C=C/CO | inactive | 
C[C@@H]1CN(c2c(F)c(F)c3c(=O)c(C(=O)O)cn(C4CC4)c3c2F)C[C@H](C)N1 |  | -9.16% [at 15.8 µM]

Compound | Potency | cytotoxicity increase
CCOC(=O)c1cc(=O)c2c(OCC(COc3cccc4oc(C(=O)OCC)cc(=O)c34)OC(=O)[C@@H](N)CCCCN)cccc2o1 | inactive | 
O=C(O)[C@@H]1CSCN1 | inactive | 
COC(=O)c1ccc2cc(C(=O)OC)ccc2c1 |  | -18% [at 15.8 µM]
Cc1ccccc1C(=O)Nc1ccc(C(=O)N2CCCC(O)c3cc(Cl)ccc32)c(C)c1 (stereo unspecified) | inactive | 
CCOC(=O)C(Br)c1ccccc1 (stereo unspecified) | inactive | 
Cc1ccc([N+](=O)[O-])c(N)c1 | inactive | 
C1CCOC1 | inactive | 
O=C1CCC(C2CCCCC2)CC1 | 38.9 µM (active) | 
CCCCCCCCOC(=O)CCCCCCCCC(=O)OCCCCCCCC | inactive | 
CCCCCCn1c(=O)c2c(ncn2C)n(C)c1=O | inactive | 
CN(C)Cc1ccccc1 | inactive | 
N#Cc1ccc(C(c2ccc(C#N)cc2)n2cncn2)cc1 | inactive | 
O=CCCc1ccccc1 | inactive | 
CCN(CC)CC1CCCCN1CC(=O)N1c2ccccc2C(=O)Nc2cccnc21 (stereo unspecified) | inactive | 
Cc1ccsc1C(=CCCN1CCC[C@@H](C(=O)O)C1)c1sccc1C | inactive | 
FC(F)(F)c1ccccc1 | inactive | 
O=S(=O)(O)C(F)(F)F | inactive | 
